The target in assay [1] is Cytochrome P450 1A2 (Homo sapiens) (UniProt P05177). As to the kind of experiment: Cytochrome P450 Family 1 Subfamily A Member 2 (CYP1A2) small molecule antagonists: luciferase reporter qHTS assay (AID 1671199). Also: potency is read from the fitted curve at half-maximal effect. An outline of the steps: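 P450-Glo CYP1A2 enzyme–proluciferin substrate mix with compound 10 min at room temperature, then NADPH regeneration 1 h at room temperature. Luciferin detection reagent added, luminescence read after 20 min; furafylline positive control.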
Cytochrome P450 1A2 (Homo sapiens), sequence (P05177 whole entry, looked up): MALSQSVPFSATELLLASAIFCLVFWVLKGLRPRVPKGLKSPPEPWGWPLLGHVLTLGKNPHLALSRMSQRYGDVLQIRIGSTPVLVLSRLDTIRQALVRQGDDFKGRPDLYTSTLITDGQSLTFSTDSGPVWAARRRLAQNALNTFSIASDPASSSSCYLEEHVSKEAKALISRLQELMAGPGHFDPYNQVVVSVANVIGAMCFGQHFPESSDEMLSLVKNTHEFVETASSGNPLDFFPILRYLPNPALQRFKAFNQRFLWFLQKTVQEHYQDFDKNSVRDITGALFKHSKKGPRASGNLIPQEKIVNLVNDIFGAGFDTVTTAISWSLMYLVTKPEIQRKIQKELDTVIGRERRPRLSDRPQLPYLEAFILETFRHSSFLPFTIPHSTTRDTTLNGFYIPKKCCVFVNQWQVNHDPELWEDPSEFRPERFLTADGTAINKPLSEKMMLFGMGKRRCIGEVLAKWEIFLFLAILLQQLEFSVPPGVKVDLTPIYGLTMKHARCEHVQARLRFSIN

Assay [2] deals with Voltage-gated inwardly rectifying potassium channel KCNH2 (Homo sapiens) (UniProt Q12809). As to the kind of experiment: Human Ether-a-go-go-Related Gene (hERG) channel small molecule antagonists: fluorescence cell-based qHTS assay (AID 1671200).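 Also: hERG-expressing U2OS cells given a thallium stimulus after FluxOR II dye loading; series mostly up to about 77 µM.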 A digest of the protocol:
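First, 1000 cells per well are seeded and cultured overnight at 37 C. Next, FluxOR II dye is loaded for 1 h at room temperature, protected from light. After 10 more minutes, stimulus is added and fluorescence is read.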
On the technique in general: Block of hERG is tested as a sign of cardiac risk.

Assay [3] has as its target Cytochrome P450 3A4 (Homo sapiens) (UniProt P08684). As to the kind of experiment: Cytochrome P450 Family 3 Subfamily A Member 4 (CYP3A4) small molecule antagonists: luciferase reporter qHTS assay (AID 1671201). Also: series mostly up to about 120 µM. A digest of the protocol: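 Enzyme and proluciferin substrate are mixed with test chemicals for 10 min, then NADPH regeneration system drives turnover for 1 h at room temperature. A detection reagent halts the reaction; luminescence after 20 min gives relative activity.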

Molecules are shown by their SMILES. Several values for one entry are separate records, joined by “and”; a condition that tells them apart may be missing. Identical values can stand only once. Records with an inconclusive call do not appear. Entries that show only a call come without a potency. Where a structure was tested more than once in an assay, its records may differ in their call. Activity calls are given as the source filed them. Calls follow the shape of the dose curve; as a rule, active = well fitted curve in the direction sought with a large enough effect in the repeat runs; inconclusive = weak or mixed curves; inactive = no such curve, though single readings can be large; an effect the other way counts as inactive or inconclusive.
Also: nearly all actives have a fitted effect of over 50% in size.

Voltage-gated inwardly rectifying potassium channel KCNH2 (Homo sapiens), sequence (Q12809 whole entry, looked up): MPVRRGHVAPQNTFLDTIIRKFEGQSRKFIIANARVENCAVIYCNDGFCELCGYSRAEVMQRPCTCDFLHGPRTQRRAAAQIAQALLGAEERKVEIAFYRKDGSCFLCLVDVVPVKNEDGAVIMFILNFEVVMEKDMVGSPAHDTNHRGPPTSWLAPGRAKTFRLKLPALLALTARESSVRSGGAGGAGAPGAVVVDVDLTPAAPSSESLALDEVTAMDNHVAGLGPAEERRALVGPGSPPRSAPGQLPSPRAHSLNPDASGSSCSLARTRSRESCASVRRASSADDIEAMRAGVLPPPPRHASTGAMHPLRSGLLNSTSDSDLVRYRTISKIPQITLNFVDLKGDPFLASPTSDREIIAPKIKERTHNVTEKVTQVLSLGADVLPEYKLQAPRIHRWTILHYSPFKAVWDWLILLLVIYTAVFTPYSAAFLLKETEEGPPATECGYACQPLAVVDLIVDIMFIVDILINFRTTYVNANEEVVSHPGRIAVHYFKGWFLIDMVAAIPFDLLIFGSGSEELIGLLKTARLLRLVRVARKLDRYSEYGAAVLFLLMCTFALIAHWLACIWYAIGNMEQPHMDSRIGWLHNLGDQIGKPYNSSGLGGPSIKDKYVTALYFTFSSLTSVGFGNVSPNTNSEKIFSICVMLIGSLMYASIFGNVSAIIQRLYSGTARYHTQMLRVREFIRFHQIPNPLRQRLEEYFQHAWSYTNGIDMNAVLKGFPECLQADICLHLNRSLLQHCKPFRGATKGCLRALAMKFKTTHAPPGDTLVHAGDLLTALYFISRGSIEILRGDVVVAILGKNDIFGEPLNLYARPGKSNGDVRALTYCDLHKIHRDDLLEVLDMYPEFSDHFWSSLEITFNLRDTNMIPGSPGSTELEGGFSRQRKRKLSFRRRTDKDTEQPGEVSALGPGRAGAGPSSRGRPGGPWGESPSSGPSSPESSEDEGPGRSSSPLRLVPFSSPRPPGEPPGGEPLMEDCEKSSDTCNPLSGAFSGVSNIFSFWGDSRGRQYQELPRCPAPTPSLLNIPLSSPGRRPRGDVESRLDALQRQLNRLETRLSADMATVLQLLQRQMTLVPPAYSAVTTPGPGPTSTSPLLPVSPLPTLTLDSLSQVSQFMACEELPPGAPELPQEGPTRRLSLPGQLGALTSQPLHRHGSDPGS
Cytochrome P450 3A4 (Homo sapiens), sequence (P08684 whole entry, looked up): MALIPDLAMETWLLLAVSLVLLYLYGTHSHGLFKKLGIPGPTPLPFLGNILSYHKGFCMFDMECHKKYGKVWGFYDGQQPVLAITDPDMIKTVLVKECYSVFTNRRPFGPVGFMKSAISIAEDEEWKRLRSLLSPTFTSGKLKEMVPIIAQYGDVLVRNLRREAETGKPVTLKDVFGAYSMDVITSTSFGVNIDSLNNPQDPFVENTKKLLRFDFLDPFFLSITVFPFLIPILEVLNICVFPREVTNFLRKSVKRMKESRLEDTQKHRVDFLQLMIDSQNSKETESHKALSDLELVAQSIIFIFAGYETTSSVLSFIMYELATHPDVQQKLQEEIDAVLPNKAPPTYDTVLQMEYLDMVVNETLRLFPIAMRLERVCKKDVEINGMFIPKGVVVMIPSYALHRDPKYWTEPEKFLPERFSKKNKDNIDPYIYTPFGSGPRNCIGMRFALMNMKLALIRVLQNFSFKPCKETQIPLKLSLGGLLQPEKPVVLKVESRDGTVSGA

With `Cc1ccc(C)c(O)c1`, the Potency in assay [1] was 30.9 µM (active) and 41.1 µM (active). Also, the Potency entry in assay [2] and in assay [3] was “inactive” throughout.

For `CN(Cc1cnc2nc(N)nc(N)c2n1)c1ccc(C(=O)N[C@@H](CCC(=O)O)C(=O)O)cc1`, the Potency entry in assay [1] and in assay [3] was “inactive” each time.

Take `NCCS(=O)(=O)O`: the Potency result in assay [2] was “inactive”.

`O=C1OC2(c3ccccc31)c1cc(I)c(O)c(I)c1Oc1c2cc(I)c(O)c1I`: the Potency entry in assay [2] is “inactive”.

As to `O=[Se](O)O`, in assay [1], the Potency result was “inactive and 13.6 µM (active)”. In addition, the Potency result in assay [3] was “inactive”.

For the compound `CCOC(=O)C(C)Oc1ccc(Oc2cnc3cc(Cl)ccc3n2)cc1` (stereo not given), the Potency in assay [1] was 52.8 µM (active). The Potency result in assay [3] was “inactive”.

With `OCCNCCO`, in assay [3], the Potency entry is “inactive”.

Consider `CCC(Cc1c(I)cc(I)c(N)c1I)C(=O)O` (stereo not given), for which the Potency result in assay [2] and in assay [3] was “inactive” each time.

As for `CC/C(=C(/CC)c1ccc(O)cc1)c1ccc(O)cc1`, in assay [2], the Potency result is “inactive”.

For the compound `COC(=O)C(C)Oc1ccc(Oc2ncc(C(F)(F)F)cc2Cl)cc1` (stereo not given), the Potency entry in assay [3] was “inactive”.

Regarding `O=C(O)c1cc(=O)[nH]c(=O)[nH]1`, the Potency in assay [1] was 40 µM (active) and inactive. Besides, in assay [3], the Potency result was “inactive”.

In the case of `COC(=O)c1ccc(C)cc1`, the Potency entry in assay [3] is “inactive”.

For the compound `C[C@]12CC[C@@H]3c4ccc(O)cc4CC[C@H]3[C@@H]1CC[C@H]2O`, the Potency result in assay [3] was “inactive”.

Take `O=C(O)CCCCCCCCCCCC(=O)O`: the Potency result in assay [2] and in assay [3] was “inactive” in each case.

For `[Na+]`, the Potency result in assay [2] and in assay [3] was “inactive” in each case.

On to `O=C(O)c1ccc(O)cc1`, for which the Potency entry in assay [1] and in assay [3] was “inactive” in each case.

For the compound `COc1ccc(C(=O)c2ccccc2O)c(O)c1`, the Potency result in assay [2] is “inactive”.

On to `CNC[C@H](O)c1ccc(O)c(O)c1`, for which the Potency entry in assay [2] is “inactive”.

For the compound `C=C1C[C@H]2[C@@H]3C=C(C)C4=CC(=O)CC[C@]4(C)[C@H]3CC[C@]2(C)[C@@]1(OC(C)=O)C(C)=O`, the Potency result in assay [1] and in assay [3] was “inactive” each time.
